Compound activity as filed in PubChem.
FMDV antiviral: blocks foot and mouth disease virus; Potency, µM (top dose mostly 57.9 µM), most hits filed as inhibitors; FMDV antiviral cell-based qHTS; 1.2% of 410,000 active; AID 1159524; calls by dose curve; tested in HEK293T cells; further: read-out not given here; nearly all actives have a fitted effect of over 45% in size
HCMV inh: human cytomegalovirus inhibition. 4.5% of 410,000 active. HFF cells, HCMV-luciferase reporter, 72 h; hits give low values. activity change, negative = inhibition, % at 57.5 µM. AID 1259415; in the data active means activity change below about -60%; inconclusive means no clear call, values can overlap the other calls; inactive means above about -39%
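Two compound doses tested in HFFs infected with HCMV-luciferase, MOI 1 PFU/cell, 72 h at 37C. Lysate luminescence read with OneGlo; data normalized against buffer-only and 10uM Salinomycin inhibitor controls.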
Vaccinia mCherry: inhibitors of vaccinia virus infection (mCherry reporter signal) | Potency, µM (doses to about 36.5 µM), hits mostly inhibitors | Vaccinia virus mCherry reporter infection, fluorescence | 0.63% of 310,000 active; calls by dose curve; tested in A549 cells; further: nearly all actives have a fitted effect of over 35% in size
VACV Venus inh: vaccinia inhibition (Venus reporter); Vaccinia virus Venus reporter expression, fluorescence; Potency, µM (series often up to 36.5 µM), most hits filed as inhibitors; 0.46% of 330,000 active; AID 720580; calls by dose curve; tested in A549 cells; further: nearly all actives have a fitted effect of over 30% in size
Of the large screens only hits and unclear results are named; the others gave an inactive call. Shown are actives, neighbours in structure and some others; about 7.3% of the full set was active somewhere.

CCCc1c(-c2ccc(F)cc2F)ncn1Cc1ccccc1OC	FMDV antiviral inconclusive, HCMV inh -78
CCCCc1c(-c2ccccc2OC)ncn1CCc1cccc(F)c1	FMDV antiviral inconclusive
CCOc1ccccc1NC(=O)Cn1c(=O)n(CC(=O)NCc2ccccc2Cl)c(=O)c2sccc21	none
CCCCc1c(-c2ccccc2OC)ncn1CCc1ccccc1OC	FMDV antiviral 22µM, HCMV inh -68, Vaccinia mCherry inconclusive, VACV Venus inh inconclusive
O=C(c1ccco1)N1CCC2(CCCN(c3ccncc3)C2)CC1	none (no result: HCMV inh, Vaccinia mCherry, VACV Venus inh)
COC(=O)c1cc(OC)c(=O)c2c(OC)c(OC)ccc2c1	FMDV antiviral inconclusive (no result: HCMV inh)
